The structures appear in SMILES notation. The panel holds about 83,000 compounds, 20% with a hit somewhere; the sample as a whole holds those more often.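 48-hour exposure, single concentration, 96-well plates; percent growth endpoint where 0 means no net growth. Active: below 10.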 Active and inactive are the calls of the source.

This experiment relates to NCI-H322M lung. Description: NCI-60 one-dose screen, 48 h (100 = growth as untreated, 0 = no growth, -100 = all killed). The following applies: 10 µM unless noted. As for the experimental part: Growth inhibition of the NCI-H322M human Non-Small Cell Lung tumor cell line is measured as a screen for anti-cancer activity. Cells are grown in 96 well plates and exposed to the test compound for 48 hours. Compounds are tested at a single concentration, which is 10^-5 M for most compounds. The reported endpoint is percent growth (GI% or GIPRCNT), where numbers from 0 - 100% represent growth inhibition, and numbers from -100% - 0 represent cell death. For example, a value of 40 represents 60% growth inhibition. A value of 0 means no net growth occurred over the course of the experiment. A value of -40 indicates 40% of cells at the beginning of the experiment died by the end of the experiment. A value of -100 means all cells are dead at the end of the experiment.
NCI-60 Human Tumor Cell Lines Screen was performed using the standard one-dose NCI protocol, which is described in more detail at https://dtp.cancer.gov/discovery_development/nci-60/default.htm.
Compounds with GIPRCNT values below 10 were considered active. Activity score was based on GIPRCNT using the following formula: […]
Score is 0 for GIPRCNT values of 100 or above, 50 for GIPRCNT values of 0, and 100 for GIPRCNT values of -100.
Regarding `CCC12OC(COc3ccccc3)CN1CCN2c1ccccc1` (stereo not given), the growth was 93.3% [100 µM] (inactive).

With `CC1(C)OC2C(CO)OC(n3ccc(=O)[nH]c3=O)C2O1` (stereo not given), the growth is 92.5% (inactive).

Turning to `CCOC(=O)c1c(C)[nH]c(C)c1C=O`, the growth is 102% (inactive).

With `C=CC(=O)OC1CCC(C(C)(C)CC)CC1` (stereo not given), the growth is 110% (inactive).

For the compound `ON1CCCC1`, the growth is 108% (inactive).

Turning to `Cc1nc(C)c(C(=O)O)cc1C(=O)O`, the growth is 126% (inactive).

With `Nc1ncnc(Nc2ccccc2)n1`, the growth is 104% (inactive).

`CC(C)C1CCC(C)C(O)C1` (stereo not given): the growth is 105% (inactive).

Turning to `Nc1ccn(C2CC(N)C(CO)O2)c(=O)n1` (stereo not given), the growth was 96.6% (inactive).

Take `CCCNS(=O)(=O)c1ccc(Cl)cc1`: the growth was 93.6% (inactive).

For the compound `CSCC[C@@H]1C(=O)N(C)[C@H](C(C)(C)C)N1C(=O)c1ccccc1`, the growth was 97.6% (inactive).

Turning to `C=C1CC2(OC1=O)C(=O)N(C)c1ccc(I)cc12` (stereo not given), the growth was 50.6% (inactive).

Consider `CC(C)c1ccc(C(=O)OCCCl)cc1`, for which the growth was 92.7% (inactive).

For the compound `Cc1cc(C(=O)c2ccccc2)cc(C)c1O`, the growth was 101% (inactive).

As for `COc1nc(Nc2cccc(C(F)(F)F)c2)nc(OC)n1`, the growth is 96.9% (inactive).

Regarding `Nc1ccc2ccccc2c1-c1c(N)ccc2ccccc12`, the growth was 39.7% (inactive).

Take `Cc1cc(Cl)cc(Cc2cc(Cl)cc(C)c2O)c1O`: the growth was 18.1% (inactive).

For `Clc1cccc(Cl)c1CSc1nc2ccccc2n2cccc12`, the growth was 71.8% (inactive).

Regarding `COc1ccc2c(c1)Nc1ccccc1S2`, the growth was 101% (inactive).

On to `CCOC(C=O)OCC`, for which the growth was 104% (inactive).

For `CN1CCCN(C(c2ccccc2)c2ccc(Cl)cc2)CC1` (stereo not given), the growth is 100% (inactive).

As for `C/C(O)=C(/C=N/C(=S)Nc1ccccc1)C(=O)Nc1ccccc1C`, the growth is 104% (inactive).

As to `Cc1c(-c2ccc(C3CCCCC3)cc2)nc2ccc(F)cc2c1C(=O)O`, the growth was 56.4% (inactive).

Consider `C=COC(=O)C(C)(C)C`, for which the growth was 104% (inactive).

Take `CC(=O)Nc1ccc(/C=C2\SC(=S)N(/C=C(\C(C)=O)C(N)=O)C2=O)cc1`: the growth is 102% (inactive).

Take `CCCCCCCCCCC(=O)CCCCCCCCCC`: the growth was 109% (inactive).

In the case of `N#Cc1ccc2nc[nH]c2c1`, the growth is 108% (inactive).

As to `CC1(C)CCC(C)(C)NC(=S)N1`, the growth was 109% (inactive).

Regarding `CCN(C(=O)Nc1ccccc1Cl)c1ccccc1`, the growth is 109% (inactive).

In the case of `CCCCCCCCCCCCCCCCOc1ccccc1NC(=O)CC(C)=O`, the growth is 109% (inactive).

With `CC(C)N(C(=O)c1ccccc1)C(C)C`, the growth was 114% (inactive).

On to `CCOC(OCC)C(=O)c1ccccc1`, for which the growth is 100% (inactive).

Take `CCN(CC)c1ccc2nc3ccc(N=Nc4ccc(N(C)C)cc4)cc3[n+](-c3ccccc3)c2c1`: the growth was 25.2% (inactive).

On to `CC(=O)c1cccc(N(C)S(=O)(=O)c2ccc(C)cc2)c1`, for which the growth was 90.4% (inactive).

`CC(C)(C)NCCC(O)c1cc(C(F)(F)F)nc2c(C(F)(F)F)cccc12` (stereo not given): the growth was 76.2% (inactive).

Take `O=C(OCc1ccccc1)n1nnc2ccccc21`: the growth is 105% (inactive).

Consider `CSCCC(NC(=O)C(Cl)Cl)C(=O)O` (stereo not given), for which the growth is 99.6% (inactive).

Take `O=C(Nc1c(Cl)cc(Cl)cc1Cl)ON=C1CCCCC1`: the growth is 106% (inactive).

In the case of `CC1(c2ccccc2)CO1` (stereo not given), the growth was 125% (inactive).

In the case of `CCOC(=O)N[C@H]1CCc2cc(OC)c(OC)c(OC)c2-c2ccc(SC)c(=O)cc21`, the growth was 30.7% (inactive).

(Values after PubChem BioAssay (NCI).)
